Rows were chosen to be rich in hits. Some 1.9% of all compounds tested hit in one or more screens of this group.
DSG3 Ab inh – inhibitors of pemphigus antibody binding to human desmoglein-3. binding (percent of control), % at 10 µM. P32926. DSG3-coupled beads, scFv-anti-DSG3-GFP binding, flow cytometry; stronger effect = lower value. actives 0.48% (n = 310,000);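 active means binding more than 3 SD below its plate's average and above zero; inconclusive means below that plate limit but binding exactly zero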;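 further: hits lower antibody fragment binding to DSG3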
Glyco luc inh – blocks N-linked glycosylation in D54 reporter cells; D54 ERlucT glycosylation luciferase reporter, 24 h; percent of 100 nM tunicamycin response; reporter increase, % at 12.5 µM; AID 588692; actives 0.23% (n = 360,000);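 active means mean luciferase reporter signal, scaled so untreated is 0 and the glycosylation-blocking control 100, at or above a set limit in every replicate; inconclusive means mean reaches the limit but not every replicate does; inactive means mean below the limit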;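 further: luciferase carries N-glycosylation sites so blocking glycosylation raises the light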
CaV13 ICDI inh – Disruptors of the CACNA1D IQ motif to Ca2+-dependent inactivation inhibitor domain association, primary screening, Förster resonance energy transfer in intact living … | inhibition, % at 12.3 µM | HEK cells, CFP/YFP FRET ICDI-IQ, plate reader, 10 min; percent FRET-ratio fall versus neutral wells | actives 0.098% (n = 340,000) | AID 743397;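 active means mean replicate inhibition of at least 30% and at least 1% of replicates passing that level; inconclusive means only one of the two criteria is met; inactive means neither criterion is met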
ATG4B inh – blocks human ATG4B protease cleavage of LC3 substrate; ATG4B cleavage of LC3-PLA2, NBD-HPC fluorescence, 1 h; inhibition, % at 8.33 µM; AID 504462; Q9Y4P1; actives 0.51% (n = 340,000); in the data active means inhibition above about 40%
NSD2 HMT inh – inhibitors of human histone methyltransferase NSD2; O96028; NSD2 peptide methylation, AlphaScreen, 120 min; inhibition, % at 12.5 µM; actives 0.54% (n = 310,000); AID 743445; in the data active means inhibition above about 50%
Target sequence (O96028 whole entry, looked up): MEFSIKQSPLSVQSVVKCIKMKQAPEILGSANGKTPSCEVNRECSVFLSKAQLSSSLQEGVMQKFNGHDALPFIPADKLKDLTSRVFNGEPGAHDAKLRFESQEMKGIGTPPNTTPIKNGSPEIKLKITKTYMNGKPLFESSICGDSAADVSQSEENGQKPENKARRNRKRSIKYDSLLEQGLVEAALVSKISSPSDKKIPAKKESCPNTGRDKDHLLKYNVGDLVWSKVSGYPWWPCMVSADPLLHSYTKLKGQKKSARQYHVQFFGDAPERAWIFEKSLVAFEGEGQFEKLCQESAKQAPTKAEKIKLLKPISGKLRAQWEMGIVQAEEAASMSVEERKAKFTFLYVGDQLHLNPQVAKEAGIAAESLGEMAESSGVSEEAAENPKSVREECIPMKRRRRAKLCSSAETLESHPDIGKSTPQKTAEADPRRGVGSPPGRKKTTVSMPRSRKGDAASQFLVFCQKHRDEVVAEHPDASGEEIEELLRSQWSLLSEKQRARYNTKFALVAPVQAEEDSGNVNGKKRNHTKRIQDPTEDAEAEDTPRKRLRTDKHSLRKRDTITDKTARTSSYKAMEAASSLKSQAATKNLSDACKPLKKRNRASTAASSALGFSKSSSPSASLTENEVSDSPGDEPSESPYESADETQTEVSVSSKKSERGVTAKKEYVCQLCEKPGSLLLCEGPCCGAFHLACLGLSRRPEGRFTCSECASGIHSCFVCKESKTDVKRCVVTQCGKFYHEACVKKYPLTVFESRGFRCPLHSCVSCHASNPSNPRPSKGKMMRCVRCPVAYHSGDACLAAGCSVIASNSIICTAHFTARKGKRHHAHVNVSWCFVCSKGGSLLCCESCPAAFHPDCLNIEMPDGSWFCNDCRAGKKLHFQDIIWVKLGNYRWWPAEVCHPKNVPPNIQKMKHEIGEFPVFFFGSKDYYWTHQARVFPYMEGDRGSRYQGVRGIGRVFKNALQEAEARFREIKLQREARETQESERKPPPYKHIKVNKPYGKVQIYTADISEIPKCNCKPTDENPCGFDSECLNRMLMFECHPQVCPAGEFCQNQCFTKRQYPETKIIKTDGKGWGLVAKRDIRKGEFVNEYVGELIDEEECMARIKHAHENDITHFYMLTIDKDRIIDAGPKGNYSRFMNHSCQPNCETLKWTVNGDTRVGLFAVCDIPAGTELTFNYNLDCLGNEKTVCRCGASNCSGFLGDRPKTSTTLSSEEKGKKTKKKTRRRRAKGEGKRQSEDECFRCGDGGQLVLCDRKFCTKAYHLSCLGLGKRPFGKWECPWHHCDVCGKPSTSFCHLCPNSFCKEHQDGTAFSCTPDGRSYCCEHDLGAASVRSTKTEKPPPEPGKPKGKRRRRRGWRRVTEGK
Vif inh – HIV Vif inhibition | inhibition, % at 7.49 µM | HEK293T cells, Vif self-association by quenched fluorescence, imaging, 24 h | actives 0.35% (n = 340,000); in the data active means inhibition above about 50%, passing the limit was not always enough; inconclusive means no clear call, values can overlap the other calls; inactive means below about 31%
Alpha artifact – counter-screen for NSD2 inhibitors: AlphaScreen artifacts; shares compounds with NSD2 HMT inh; AlphaScreen artifact counterscreen, preloaded methylated H4 peptide; AC35, µM (highest dose often 10 µM); actives 9.4% (n = 1,500); call rule not given here
Each line names hits and unclear results; the compound was inactive in the other large screens (follow-up assays come after a bar, where shown).

CCN1CCCCC(=N/O)/C(=N/O)CCCC1	NSD2 HMT inh 71 | Alpha artifact inactive
Nc1nc(Nc2ccccc2F)nc(NCCO)c1[N+](=O)[O-]	NSD2 HMT inh 60 | Alpha artifact inactive
CC1(C)NC(=O)N(CCOCCOc2c(Cl)cc(Cl)cc2Cl)C1=O	NSD2 HMT inh 125 | Alpha artifact inactive
CCN(CC)CCCN(Cc1cc2cc3c(cc2[nH]c1=O)OCO3)C(=S)NCCCN(C)C	NSD2 HMT inh 80 | Alpha artifact inactive
COc1ccccc1N=Nc1ccc(O)c2ncccc12	NSD2 HMT inh 94 | Alpha artifact inactive
O=[N+]([O-])c1ccc(Cl)c(-c2ccc(/C=N/n3cnnc3)o2)c1	none
Cc1cc2oc(=O)cc(CSc3nc(N)cc(N)n3)c2cc1C(C)C	none
COc1ccc(OC)c(NC(=O)Nc2c(O)ccc3ccccc23)c1	none
CCn1cc(Cl)c(C(=O)Nc2c(C)nn(Cc3c(F)c(F)c(F)c(F)c3F)c2C)n1	none (no result: Vif inh)
O=C1CC2(CCCCC2)CC(=O)N1CCc1ccccc1	NSD2 HMT inh 74.5 (no result: DSG3 Ab inh) | Alpha artifact inactive
CCCC(C(=O)NC(C)(C)C)N(CC1CCCO1)C(=O)CNS(=O)(=O)c1ccc(F)cc1 (stereo not drawn)	NSD2 HMT inh 83.2 (no result: DSG3 Ab inh) | Alpha artifact inactive
CC1CN(Cc2c(O)ccc3c(=O)c(-c4ccccc4Cl)coc23)CC(C)O1 (stereo not drawn)	NSD2 HMT inh 61 (no result: Vif inh) | Alpha artifact inactive
CC(C)c1ccc(OCC(=O)NCc2ccccc2)cc1	none
C=CCn1c(SCc2ccc(C#N)cc2)nnc1-c1ccc(C)cc1	NSD2 HMT inh 61 | Alpha artifact inactive
CC(=O)N1C2CCCCC2S[C@H]2CCCCC21 (stereo partly drawn)	NSD2 HMT inh 56.7 | Alpha artifact inactive
Cc1ccc(-c2ccc(/C=C3\SC(N4CCOCC4)=NC3=O)o2)cc1	none
c1ccc(CN2CN=C(Nc3nc4ccccc4s3)NC2)cc1	none (no result: CaV13 ICDI inh)
CCOc1ccc(/C=C/c2nc(C#N)c(NCCCN(C)C)o2)cc1	none
c1ccc(CCN2CN=C(Nc3nc4ccccc4s3)NC2)cc1	NSD2 HMT inh 63.6 (no result: DSG3 Ab inh) | Alpha artifact inactive
COc1ccccc1/C=N/Nc1cc(N(C)C)nc(N(C)C)n1	NSD2 HMT inh 100 | Alpha artifact inactive
CCN(CC)CCOC(=O)/C=C/c1ccccc1	none
CCN1CCN(C(=O)c2ccc3c(c2)S(=O)(=O)c2ccccc2C3=O)CC1	none
Cc1ccc(NC(=S)N2CCC(NC(=O)c3ccc(F)cc3)CC2)cc1	NSD2 HMT inh 61.1 | Alpha artifact inactive
C#Cc1ccc([C@@H]2C=C(C(=O)NCc3ccccc3)O[C@H](OCC)[C@H]2CCCO)cc1	none (no result: NSD2 HMT inh)
O=C(CCN1CCOCC1)NCC1COc2ccccc2O1 (stereo not drawn)	NSD2 HMT inh 56 | Alpha artifact inactive
c1ccc(NN=C2c3ccccc3-c3ccccc32)cc1	none
Cc1ccc(S(=O)(=O)Nc2cccc(Oc3cnccn3)c2)cc1	none
COc1ccc(C(=O)Nc2ccc3[nH]ccc3c2)cc1OC	DSG3 Ab inh 85, NSD2 HMT inh 51 | Alpha artifact inactive
O=C(CCCCCN1C(=O)C2C3C=CC(C3)C2C1=O)Nc1ccc2ncccc2c1 (stereo not drawn)	NSD2 HMT inh 95 (no result: DSG3 Ab inh, Glyco luc inh, CaV13 ICDI inh, ATG4B inh, Vif inh) | Alpha artifact inactive
C[C@H](NC(=O)C1CC(=O)N(c2ccc3c(c2)OCCO3)C1)C(=O)N1CCCCC1 (stereo partly drawn)	none
Cc1csc(=O)n1CC(=O)Nc1ccc(Cl)cc1F	none
COc1cc2oc(=O)cc(-c3cccc(-c4ccc(C(F)(F)F)cc4)c3)c2c(OC)c1OC	none (no result: NSD2 HMT inh)
O=C(NNS(=O)(=O)c1ccc(F)cc1F)c1csc(-c2cccnc2)n1	NSD2 HMT inh 54 | Alpha artifact inactive
CCOC(=O)C1=NNC(C(=O)O)C1c1ccccc1 (stereo not drawn)	none
CS(=O)(=O)N(CC(=O)Nc1cccc([N+](=O)[O-])c1)c1ccccc1	none
Cc1ccc(C(=O)Nc2sc(C)c(C)c2C(=O)c2ccccc2)cc1	none
Cc1cc(NC(=O)CCCN2C(=O)c3cccnc3C2=O)no1	none (no result: NSD2 HMT inh)
Cc1ccccc1-c1ocnc1C(=O)Nc1ccccc1NC(=O)c1ccccn1	NSD2 HMT inh 73.7 | Alpha artifact inactive
COc1ccc2nc(C)cc(SCC(=O)N/N=C/c3ccc(O)c(O)c3)c2c1	NSD2 HMT inh 66.5 | Alpha artifact inactive
O=S(=O)(c1ccc(-c2nnco2)cc1)N1CCCCC1	NSD2 HMT inh 92.5 (no result: DSG3 Ab inh) | Alpha artifact inactive
O=C(N/N=C/c1c(-c2ccccc2)[nH]c2ccccc12)c1cccnc1	Glyco luc inh inconclusive
O=C(NCCN1CCOCC1)c1cc(S(=O)(=O)Nc2ccccc2F)c(Cl)cc1Cl	none
O=C(Nc1nc(-c2ccc(S(=O)(=O)N3CCCC3)cc2)cs1)c1ccco1	none
O=C(Nc1ccccc1)Nc1ccc(Br)cc1F	none
COc1cc(/C=N/N2CCN(C3c4ccccc4-c4ccccc43)CC2)cc(OC)c1O	none
O=C(CSc1nc2ccccc2o1)N/N=C/c1ccc(O)c(O)c1	NSD2 HMT inh 116.2 | Alpha artifact 2.2µM
CCCC(=O)Nc1ccc(NC(=O)c2cccc(OC)c2)cn1	CaV13 ICDI inh inconclusive
CN(c1ccc(C(=O)O)cc1)S(=O)(=O)c1ccccc1	NSD2 HMT inh 52 (no result: CaV13 ICDI inh) | Alpha artifact inactive
Cc1[nH][nH]c(=O)c1C(c1ccc(-c2ccc(Cl)c(C(=O)O)c2)o1)c1c(C)[nH][nH]c1=O	NSD2 HMT inh 131 | Alpha artifact inactive
O=C1NC(=O)/C(=C\c2ccc(OCc3ccccc3)cc2)S1	none
CCOC(=O)Cn1nc2oc(=O)c(CCN3CCN(c4ccccc4OC)CC3)c(C)c2c1C	none (no result: ATG4B inh)
Cn1c2ccccc2c2cc(/C=N/NC(=O)c3cc(O)cc(O)c3)ccc21	none
Cn1c(SCC(=O)Nc2ccc3c(c2)OCCO3)nnc1-c1ccncc1	NSD2 HMT inh 77 | Alpha artifact inactive
CNc1ccccc(C(=O)/C=C/c2ccccc2OC)c1=O	none
Cn1c(=O)c2c(nc(CN3CCC(C(N)=O)CC3)n2Cc2ccccc2Cl)n(C)c1=O	NSD2 HMT inh 65.0 (no result: DSG3 Ab inh) | Alpha artifact inactive
Cc1ccc(OCc2cnc(Cl)s2)c(C)c1	NSD2 HMT inh 52 | Alpha artifact inactive
Cc1ccc2cc(CN(CC3CCCO3)C(=O)NC3CCCCC3)c(=O)[nH]c2c1C (stereo not drawn)	none
CC(=O)N1CCn2c3c(c(=O)c4cc(C)ccc42)CCC31 (stereo not drawn)	NSD2 HMT inh 97 (no result: Vif inh) | Alpha artifact inactive
O=C(/C=C(\O)c1ccccc1)C(=O)NNC(=O)c1ccccc1	none
O=C(Nc1cc(S(=O)(=O)Nc2ccccc2F)ccc1Cl)c1ccc(F)cc1F	NSD2 HMT inh 89 | Alpha artifact inactive
O=C(CCc1ccccc1)NCCCN1CCOCC1	NSD2 HMT inh 98 | Alpha artifact inactive
